Hits are enriched below; roughly 5.3% of the tested compounds scored in any of these assays.
Sfp inh: qHTS Assay for Inhibitors of Bacillus subtilis Sfp phosphopantetheinyl transferase (PPTase); Biochemical Sfp PPTase activity, qHTS; Potency, µM, without a hit: largest response in the series, negative = inhibition, most hits filed as inhibitors; 3.5% of 310,000 active; AID 1490, 2009;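 also: the enzyme is Sfp with the accession as filed and its product quenches rhodamine fluorescence; potency is read from the fitted curve at half-maximal effect; 0% = enzyme reaction without inhibitor and -100% = no enzyme wells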
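Fluorescence-quenching assay: 15 nM Sfp-PPTase preincubated 15 min at room temperature with compound, then 5 uM rhodamine-CoA and 12.5 uM BHQ-2-labelled YbbR peptide added. Fluorescence (ex 525/em 598 nm) read at start and after 30 min; difference gives rate.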
Tau fluor counter: Counterscreen qHTS for Inhibitors of Tau Fibril Formation, Fluorescence Polarization; Potency, µM (doses to about 57.7 µM), inactives show at the highest dose activity change, negative = decrease; 0.93% of 280,000 active; tau K18 P301L Alexa594 fluorescence, heparin fibrillization; AID 1463, 2008; also: potency is read from the fitted curve at half-maximal effect; nearly all actives have a fitted effect of over 55% in size
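Human tau K18 P301L (15 uM unlabeled, 0.24 uM Alexa 594-labeled) in 100 mM sodium acetate pH 7 with 20 uM heparin, 6 hr at 37 C. ThT 30 uM added, 1 hr ambient; Alexa 594 FP and total fluorescence read at 555/632 nm.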
Coupling enz: qHTS Assay for Inhibitors of Fructose-1,6-bisphosphate Aldolase from Giardia Lamblia: Coupling assay counterscreen; AID 2472, 2010; activity change, negative = inhibition, % at 58.2 µM, hits read low; 0.67% of 290,000 active; coupling enzyme system counterscreen, AmpLite Red fluorescence; in the data active = activity change below about -30%
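Counterscreen lacking aldolase: glyceraldehyde-3-phosphate coupling-enzyme reagent preincubated 10 min at RT with compound (at 57.5 uM final), then substrate/coupling system with AmpLite Red added; fluorescence read at 525/598 nm after 20 min RT.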
Tau fibril FP: qHTS for Inhibitors of Tau Fibril Formation, Fluorescence Polarization. K18 P301L tau heparin fibrillization, Alexa594 FP, 6 h. Potency, µM (doses to about 57.7 µM), for the others: at the top dose activity, negative = inhibition, hits mostly inhibitors. 0.39% of 280,000 active; also: potency is read from the fitted curve at half-maximal effect; nearly all actives have a fitted effect of over 55% in size
Target sequence (P10636 561-689 P618L limits assumed): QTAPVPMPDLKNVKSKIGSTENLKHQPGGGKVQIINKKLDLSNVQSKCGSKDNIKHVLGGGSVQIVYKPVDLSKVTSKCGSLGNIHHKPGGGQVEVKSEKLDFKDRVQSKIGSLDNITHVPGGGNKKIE
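Human K18 P301L fragment (15 uM unlabeled plus 0.24 uM Alexa 594-labeled) in 100 mM sodium acetate pH 7 with compound, aggregation induced by 20 uM heparin for 6 hr at 37 C. ThT (30 uM) added for 1 hr, then Alexa 594 FP read.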
KDM4E inh: qHTS Assay for Inhibitors of Human Jumonji Domain Containing 2E (JMJD2E); AID 2147, 2009; Potency, µM (titrated, usually from 57.1 µM), for inactives: at the highest dose activity change, negative = inhibition, usual class: inhibitors; Lysine-specific demethylase 4E (Homo sapiens), B2RXH2; JMJD2E catalytic domain, FDH-coupled NADH fluorescence (FDH is formaldehyde dehydrogenase); 1.6% of 230,000 active; active = well fitted inhibition curve with a large enough effect, not every such curve was filed as active; inconclusive = small, poorly fitted or top-dose-only effect, or another doubt; inactive = no such curve, though single readings can be large or run the other way;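 also: potency is read from the fitted curve at half-maximal effect; 0% = wells with enzyme and -100% = buffer wells without enzyme; nearly all actives have a fitted effect of over 50% in size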
Target sequence (B2RXH2 1-337 limits assumed): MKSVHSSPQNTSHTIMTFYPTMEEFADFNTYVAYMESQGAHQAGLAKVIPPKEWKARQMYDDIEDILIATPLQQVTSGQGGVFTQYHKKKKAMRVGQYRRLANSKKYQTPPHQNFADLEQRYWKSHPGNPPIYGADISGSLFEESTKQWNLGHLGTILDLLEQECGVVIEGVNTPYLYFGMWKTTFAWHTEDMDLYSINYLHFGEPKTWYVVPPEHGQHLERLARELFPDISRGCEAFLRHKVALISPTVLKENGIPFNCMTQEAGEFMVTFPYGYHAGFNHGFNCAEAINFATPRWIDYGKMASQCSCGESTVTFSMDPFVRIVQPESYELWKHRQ
Tau ThT inhib: qHTS for Inhibitors of Tau Fibril Formation, Thioflavin T Binding. Microtubule-associated protein tau (Homo sapiens), P10636. recombinant tau K18 P301L, heparin-induced fibrillization, ThT fluorescence. Potency, µM (highest dose often 57.4 µM), inactives show top-dose activity, negative = inhibition, actives largely listed as inhibitors. 2.1% of 270,000 active. AID 1460, 2008; also: potency is read from the fitted curve at half-maximal effect; nearly all actives have a fitted effect of over 55% in size
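ThT emission at 510 nm, taken 1 hr after adding 30 uM dye, quantifies aggregates formed when 20 uM heparin acts on human tau K18 P301L for 6 hr at 37 C.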
* = called active by the depositor; ! = a repeat was not active. Unless noted, calls follow the shape of the dose curve; as a rule, active = well fitted curve in the direction sought with a large enough effect; inconclusive = small, poorly fitted or top-dose-only effect, or another doubt; inactive = no such curve, though single readings can be large; an effect the other way counts as inactive or inconclusive. Unless noted, % is scaled to controls: 0 for no effect and ±100 for the full control effect.

Screening O=C(O)c1ccc2c(c1)C1C(Cl)C(Sc3ccccc3[N+](=O)[O-])CC1C(c1cccc([N+](=O)[O-])c1)N2 (stereo not given) returned Sfp inh inconclusive, Tau fluor counter -25%, Coupling enz 2, Tau fibril FP -2%, KDM4E inh -19% and Tau ThT inhib inconclusive.
`CN(C(=O)CNC(=O)OCc1ccccc1)c1ccc(Br)cc1C(=O)c1ccccc1Cl` gave Sfp inh 10%, Tau fluor counter -8%, Coupling enz 1, Tau fibril FP 12%, KDM4E inh -7% and Tau ThT inhib -11%.
`N[C@@]1(C(=O)O)CC[C@H](C(=O)O)C1` gave Sfp inh inconclusive, Tau fluor counter -9%, Coupling enz 0, Tau fibril FP 4%, KDM4E inh -30% and Tau ThT inhib -10%.
Screening OCCN1CCN(CCCN2c3ccccc3Sc3ccc(C(F)(F)F)cc32)CC1 returned Sfp inh -6%, Tau fluor counter inconclusive, Coupling enz -4, Tau fibril FP 6%, KDM4E inh -12% and Tau ThT inhib inconclusive.
Cc1ccc(-n2c(O)c(/C=C3/C(c4ccccc4)=Nc4ccccc43)c(=O)[nH]c2=O)cc1 was read as Sfp inh -24%, Tau fluor counter inconclusive, Coupling enz 3, Tau fibril FP inconclusive, KDM4E inh 4% and Tau ThT inhib 13µM*.
CN1C(=O)C(=Cc2cc([N+](=O)[O-])ccc2N2CCCCC2)C(=O)N(C)C1=O was read as Sfp inh -5%, Tau fluor counter -6%, Coupling enz 2, Tau fibril FP -3%, KDM4E inh 7% and Tau ThT inhib -11%.
Cc1c(NC(=O)Nc2cccc(C(F)(F)F)c2)sc2nc3n(c(=O)c12)CCC(C)CC3 (stereo not given) was read as Tau fluor counter inconclusive, Tau fibril FP 13% and Tau ThT inhib 7%.
`COc1ccc(C(=O)Nc2ccc(S(=O)(=O)N(Cc3ccccc3)c3ccccc3)cc2)cc1` gave Tau fluor counter inconclusive, Tau fibril FP 16µM* and Tau ThT inhib inconclusive.
O=C(O)Cc1cnc[nH]1 was read as Sfp inh 50µM*, Tau fluor counter inconclusive, Tau fibril FP inconclusive, KDM4E inh 14µM* and Tau ThT inhib -22%.
Screening Cc1ccc(N2C(=O)NC(=O)/C(=C\c3cnc(-c4ccccc4)nc3)C2=O)cc1 returned Sfp inh 56µM*, Tau fluor counter -20%, Coupling enz 2, Tau fibril FP inconclusive, KDM4E inh 3.2µM* and Tau ThT inhib inconclusive.
Screening O=C1NC(=O)N(c2ccccc2)C(=O)/C1=C\c1ccc([N+](=O)[O-])s1 returned Sfp inh 13µM*, Tau fluor counter inconclusive, Coupling enz -12, Tau fibril FP inconclusive and KDM4E inh inconclusive.
ClC1=C(Cl)C(Cl)(C2(Cl)C(Cl)=C(Cl)C(Cl)=C2Cl)C(Cl)=C1Cl was read as Sfp inh inconclusive and Coupling enz -14.
Cn1c(=O)c2c(nc(N/N=C/c3c(O)n(-c4ccccc4)c(=S)[nH]c3=O)n2C)n(C)c1=O was read as Sfp inh 79µM*, Tau fluor counter -27%, Coupling enz -4, Tau fibril FP -9%, KDM4E inh 25µM* and Tau ThT inhib inconclusive.
O=C(N/N=C/C1C(=O)NC(=S)N(c2ccccc2)C1=O)c1cc(Br)c(O)c(Br)c1 (stereo not given) was read as Sfp inh -13%, Tau fluor counter -15%, Coupling enz 2, Tau fibril FP -1%, KDM4E inh 22µM* and Tau ThT inhib inconclusive.
C[N+]1(C)C2CCC1CC(OC(=O)C(CO)c1ccccc1)C2 (stereo not given) was read as Sfp inh 13%, Tau fluor counter 2%, Coupling enz 1, Tau fibril FP 6%, KDM4E inh 10µM*! and Tau ThT inhib -3%.
Cn1c(O)c(C(=Nc2ccccc2)SCc2ccc(Cl)cc2)c(=O)n(C)c1=O was read as Sfp inh 45µM*, Tau fluor counter -10%, Coupling enz -4, Tau fibril FP inconclusive, KDM4E inh -18% and Tau ThT inhib inconclusive.
`O=c1c2ccccc2nc(CSc2ncnc3nc[nH]c23)n1-c1ccccc1Cl` gave Sfp inh -18%, Tau fluor counter -9%, Coupling enz 0, Tau fibril FP -8%, KDM4E inh -1% and Tau ThT inhib -10%.
`CSc1ncc(/C=C2/C(=O)NC(=O)N(c3ccc(C)cc3)C2=O)cn1` gave Sfp inh 45µM*, Tau fluor counter -26%, Coupling enz 4, Tau fibril FP inconclusive, KDM4E inh inconclusive and Tau ThT inhib inconclusive.
For CC1(C)OC(c2ccccc2)=C/C(=C/C=C2C(=O)NC(=S)NC2=O)O1 the results were Sfp inh 40µM*, Tau fluor counter inconclusive, Coupling enz -2, Tau fibril FP inconclusive, KDM4E inh -9% and Tau ThT inhib -1%.
Screening CCC(C)n1c(O)c(C=NCCc2ccccc2)c(=O)[nH]c1=S (stereo not given) returned Sfp inh -9%, Tau fluor counter -25%, Coupling enz -1, Tau fibril FP 4%, KDM4E inh 7% and Tau ThT inhib -13%.
CCN1CCN(c2ccc(N)cc2)CC1 was read as Sfp inh 5%, Tau fluor counter inconclusive, Coupling enz 0, Tau fibril FP inconclusive, KDM4E inh inconclusive and Tau ThT inhib 25µM*.
CCN1C[C@]2(COC(=O)c3ccccc3N3C(=O)C[C@H](C)C3=O)CC[C@H](OC)[C@@]34[C@@H]5C[C@H]6[C@H](OC)[C@H]5[C@](O)(C[C@@H]6OC)[C@@](O)([C@@H](OC)[C@@H]23)[C@@H]14 was read as Sfp inh -6%, Tau fluor counter -7%, Coupling enz 5, Tau fibril FP -4%, KDM4E inh -28% and Tau ThT inhib -6%.
Screening CN1C(=O)NC(=O)/C(=C/c2ccc([N+](=O)[O-])s2)C1=O returned Sfp inh 11µM*, Tau fluor counter inconclusive, Coupling enz -21, Tau fibril FP 28µM* and KDM4E inh 22µM*.
For O=[N+]([O-])c1ccc(N2CCCCCC2)c2ncccc12 the results were Sfp inh inconclusive, Tau fluor counter -28%, Coupling enz -10, Tau fibril FP -4%, KDM4E inh inconclusive and Tau ThT inhib 16µM*.
Screening CC(n1cc(C[C@H](N)C(=O)O)c2ccccc21)n1cc(C[C@H](N)C(=O)O)c2ccccc21 returned Sfp inh 28µM*, Tau fluor counter -19%, Tau fibril FP inconclusive and Tau ThT inhib inconclusive.
For O=C1NC(=O)N(Cc2cccs2)C(=O)/C1=C/c1ccc(N2CCOCC2)cc1 the results were Sfp inh 50µM*, Tau fluor counter -25%, Coupling enz 5, Tau fibril FP -7%, KDM4E inh inconclusive and Tau ThT inhib inconclusive.

Bioassay records from PubChem.
